Assay outcomes from PubChem.
Anthrax LF inh2: anthrax lethal factor protease inhibition; P15917; multiplex microsphere protease cleavage assay, LF; inhibition, % at 10 µM; 360,000 compounds, 0.12% hits
MazEF act: increases E. coli MazEF RNase cleavage of RNA; P0AE70; FAM/BHQ RNA-DNA oligo cleavage fluorescence, 5 h; 350,000 compounds, 0.32% hits; activation, % at 20 µM; in the data active = activation above about 50%
Target sequence (P0AE70 whole entry, looked up): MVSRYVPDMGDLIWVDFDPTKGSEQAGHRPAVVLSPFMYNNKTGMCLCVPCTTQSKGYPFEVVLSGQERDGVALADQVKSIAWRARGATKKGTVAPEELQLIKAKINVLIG
Autofluor counter: compound fluorescence in toxin protease inhibitor counterscreen; 360,000 compounds, 3.1% hits; compound autofluorescence counterscreen, microsphere flow cytometry; hits give high values; AID 624483; fluorescence intensity (test concentration not listed); in the data active = fluorescence intensity above about 16000; inconclusive = no clear call, values can overlap the other calls
VHR inh abs: blocks human VHR1 dual specificity phosphatase; P51452; recombinant VHR phosphatase, pNPP absorbance; inhibition, % at 13.3 µM; 290,000 compounds, 0.52% hits; AID 1654; in the data active = inhibition above about 50%
Target sequence (P51452 whole entry, looked up): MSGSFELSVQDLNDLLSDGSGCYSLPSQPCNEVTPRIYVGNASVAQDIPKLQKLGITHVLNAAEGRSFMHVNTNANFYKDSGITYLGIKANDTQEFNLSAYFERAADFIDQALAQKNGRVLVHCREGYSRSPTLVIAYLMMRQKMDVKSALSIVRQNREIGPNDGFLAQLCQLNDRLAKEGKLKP
BoNT A protease: blocks Botulinum neurotoxin A light chain protease | multiplex microsphere protease substrate cleavage, flow cytometry | inhibition, % at 10 µM | 360,000 compounds, 0.17% hits
BoNT-F LC inh: blocks Botulinum neurotoxin F light chain protease | Multiplex microsphere protease cleavage assay, flow cytometry | inhibition, % at 10 µM | 360,000 compounds, 0.22% hits; in the data active = inhibition above about 35%, passing the limit was not always enough; inconclusive = no clear call, values can overlap the other calls
Large screens that a line does not name were inactive. A selection: hits, their analogues and other compounds. The true share with any hit is near 4%. Rule as the data show it, unless noted: active = inhibition above about 30%; inconclusive = no clear call, values can overlap the other calls; inactive = below that.

CCN(CC)c1ccc(NC(=O)COC(=O)c2cccs2)cc1	Autofluor counter 22712
COc1cc(NC(=O)CSc2ncccc2C(=O)OC(C)C)cc(OC)c1	Autofluor counter 23173
O=C(O)CN1C(=O)/C(=C/c2ccc(SCc3ccccc3)o2)SC1=S	MazEF act 123
Clc1cccc(CSc2ncn(-c3ccccc3)n2)c1	Autofluor counter 16759
CSc1nc(NC(C)C)nc(NC(C)C)n1	none (no result: VHR inh abs)
CCOC(=O)c1c(N)nn(C(=O)C(C)(C)C)c1-c1ccccc1	Autofluor counter 22970
CCOC(=O)N1CCN(c2c(NCCN3CCN(Cc4ccccc4)CC3)c(=O)c2=O)CC1	none
Cn1c(CN2CCCC2)c(C#N)c2ccccc21	none
CCCN1C(=O)/C(=C/c2ccc(OCc3ccc(C(=O)O)cc3)c(OC)c2)NC1=S	none (no result: Anthrax LF inh2, Autofluor counter, VHR inh abs, BoNT A protease, BoNT-F LC inh)
Cc1ccc2nc(/C(C#N)=C\c3cc(C)n(-c4cccc([N+](=O)[O-])c4)c3C)[nH]c2c1	Autofluor counter 16239, BoNT A protease inconclusive
CCOc1ccc(N2C(=O)CC(N3CCN(c4ccc(Cl)cc4)CC3)C2=O)cc1 (stereo not drawn)	none
CC(C)Sc1nc2sc3c(c2c2nnc(SCC(=O)NCc4ccco4)n12)CCCC3	none
COc1cc(C2C(C#N)=C(N)Oc3cc4c(cc32)OCO4)cc(OC)c1OC (stereo not drawn)	none
O=C(O/N=C1/CCCc2occc21)c1ccc(F)cc1	none
CCN(CC)c1ccc(N=Cc2ccc(N(CC)CC)cc2O)cc1	MazEF act 162, Autofluor counter 22151, BoNT A protease inconclusive
COc1ccc(CNS(=O)(=O)c2ccc3oc(C(=O)O)c(C)c3c2)cc1	none
COC(=O)C1=C(C)N(C)C(=O)NC1c1cc(Cl)c(O)c(OC)c1 (stereo not drawn)	none
O=C(Nc1ccc2c(c1)OCO2)c1c(F)c(F)c(F)c(F)c1F	Autofluor counter 18127
COc1ccc(CSCC(=O)N/N=C/c2ccc(OCC(=O)NCc3ccco3)cc2)cc1	none
O=C(O)c1cnn(-c2ccccc2)c1-n1cccc1	none
Cc1ccc(S(=O)(=O)NCCNS(=O)(=O)c2ccc(C)cc2)cc1	VHR inh abs 58
O=C(Nc1cccc2[nH]ncc12)c1ccc(F)cc1	Autofluor counter 22322, BoNT A protease inconclusive
O=C1c2ccccc2C(=O)N1CCc1nc(-c2ccncc2)no1	Autofluor counter 19470
Cc1nc(-c2ccccc2)nc(-c2ccccc2)n1	none (no result: VHR inh abs)
COC(=O)c1ccc(NC(=O)C2CCCN2S(=O)(=O)c2ccc(OC)cc2)cc1 (stereo not drawn)	none
COc1ccc(N2C(=O)CSC2c2ccc3c(c2)OCO3)c(OC)c1 (stereo not drawn)	none
O=c1ncn(-c2cccc(F)c2)c2ncccc12	Autofluor counter 19821, BoNT A protease inconclusive
CN1CCN(C(=S)Nc2ccc([N+](=O)[O-])cc2)CC1	none
Cc1ccc(N2CCCn3c2cc(C)c(C#N)c3=O)cc1Cl	none
COC(=O)n1c(=O)oc2cc(S(=O)(=O)N3CCOCC3)ccc21	Autofluor counter 20705
Cn1c(CNC(=O)c2ccc(Cl)cc2)nnc1SCC(=O)Nc1sc2c(c1C#N)CCCC2	MazEF act 106
CCOC(=O)N1CCC(Nc2ncnc3c2cnn3-c2ccccc2)CC1	Autofluor counter 26060, BoNT A protease inconclusive
CC1(Cc2cccc(C(F)(F)F)c2)C(=O)Nc2c(Cl)cccc21 (stereo not drawn)	none (no result: MazEF act, VHR inh abs)
O=C(O)c1cnn(-c2nc(-c3cccc(F)c3)cs2)c1C(F)(F)F	none
CCN(CC)c1ccc(C=Nc2cc(C)cc(C)c2)c(O)c1	BoNT A protease 50
O=C1OCc2ccc(NC(=O)C3CC3)cc21	none
Clc1nssc1=Nc1nncs1	none (no result: VHR inh abs)
O=C(CSc1nc(-c2ccccc2)cs1)NC(=O)NCc1ccco1	none
COc1ccccc1N1CCN(C(=O)/C=C/c2ccccc2)CC1	VHR inh abs 53
Cc1cc(NC(=O)CSc2nc3ccccc3n2CC(=O)N2CCC(C)CC2)no1	none
Cc1cc2oc(C(=O)NC3CCS(=O)(=O)C3)cc(=O)c2cc1C (stereo not drawn)	none
Cc1ccc(S(=O)(=O)CCC(=O)OCC(=O)N2CCN(S(=O)(=O)c3ccc(Cl)cc3)CC2)cc1	none
O=c1c2ccccc2nc(CN2CCCCCC2)n1-c1ccc(F)cc1	Autofluor counter 24642
C/C(=N\O)C(=O)OC1CC(C)CCC1C(C)C (stereo not drawn)	Autofluor counter 24312
COc1ccc(NC(=O)CSc2nc3n[nH]c(C)c3c(=N)n2-c2ccc(Cl)c(C)c2)cc1OC	MazEF act 111
COc1ccc(-c2nc3c(c(=O)c4ccccc4n3C)c(=O)n2Cc2ccccc2)cc1	none
CCOc1ccc(C(=O)Nc2nnc(C)s2)cc1OCC	Autofluor counter 20767, BoNT A protease inconclusive
Cc1cc(C)nc(NS(=O)(=O)c2ccc(NC(=O)c3cccs3)cc2)n1	none
CNCCc1ccc(OC)c(OC)c1	none
CCOC(=O)N1CCN(C(=O)c2ccc3c(=O)n(Cc4ccc(Cl)cc4)c(=S)[nH]c3c2)CC1	Autofluor counter 19158
O=c1cc(CN2CCc3ccccc32)nc2sccn12	none
Cc1ccc(Nc2nc3c([nH]2)c(=O)n(C)c(=O)n3C)cc1	Autofluor counter 20196
CC1(Cc2cc(Cl)ccc2C(F)(F)F)C(=O)Nc2ccc(S(=O)(=O)NC3CCCCC3)cc21 (stereo not drawn)	none (no result: MazEF act, VHR inh abs)
CC(C)C(NC=C1C(=O)OC(C)(C)OC1=O)C(=O)O (stereo not drawn)	Autofluor counter 16608, BoNT A protease inconclusive
O=c1oc(C2(O)CCCCC2)cc2ccc(Br)cc12	none (no result: VHR inh abs)
O=c1c2ccccc2sn1-c1cccc(Cl)c1	none (no result: VHR inh abs)
CNc1ccc(Br)cc(C(=O)/C=C/c2cc(OC)ccc2OC)c1=O	Autofluor counter 17230
Cc1ccc(-n2nc3c(c2NC(=O)c2c(-c4ccccc4Cl)noc2C)CS(=O)(=O)C3)c(C)c1	Autofluor counter 23658, BoNT A protease inconclusive
Cn1c(SCC(=O)N2CCCC2)nnc1-c1cnccn1	none
Cc1ccc(NC(=O)CSc2nnc(-c3cnccn3)n2Cc2ccco2)cc1	Autofluor counter 17381
COc1cc2nc(C3CCC3)n(NC(=O)C3CCCC(OC)C3)c(=O)c2cc1OC (stereo not drawn)	none
O=C1OCc2cc(NC(=O)C3CCCCC3)ccc21	Autofluor counter 20191, BoNT A protease inconclusive
O=C(c1ccco1)N1CCN(c2cc(C(F)(F)F)nc3ncnn23)CC1	VHR inh abs 51.7
CC1(C)C(C=C(Cl)Cl)C1C(=O)N(Cc1ccccc1Cl)C1CCS(=O)(=O)C1 (stereo not drawn)	none
Cc1ccc(OCC(=O)N2CCN(C3=NS(=O)(=O)c4ccccc43)CC2)cc1	Autofluor counter 20779
